Data published in PubChem BioAssay AID1494158 (National Center for Advancing Translational Sciences (NCATS), 2020).
Inconclusive results are not listed. Active and inactive are the calls of the source. Calls come from the whole dose curve.

Assay: VSV-G qHTS counterscreen for inhibitors of SARS-S pseudo-typed particle cell entry
Conditions: VSV-G pseudotyped particle entry counterscreen, luciferase; series mostly up to 57.1 µM

Structure (SMILES)	Potency
C=CC1(C)CC(=O)C2(O)C(C)(O1)C(OC(C)=O)C(OC(=O)CCN(C)C)C1C(C)(C)CCC(O)C12C (configuration not stated)	inactive
CC(C)OC(=O)[C@H](C)N[P@](=O)(CO[C@H](C)Cn1cnc2c(N)ncnc21)Oc1ccccc1	0.242 µM (active)
COc1cc2nccc(Oc3ccc(NC(=O)C4(C(=O)Nc5ccc(F)cc5)CC4)cc3)c2cc1OC	21.5 µM (active)
CCCN1C[C@H](C)[C@@H](O)[C@](C)(O)[C@@H](CC)OC(=O)[C@H](C)[C@@H](O[C@H]2C[C@@](C)(OC)[C@@H](O)[C@H](C)O2)C(C)[C@@H](O[C@@H]2O[C@H](C)C[C@H](N(C)C)[C@H]2O)[C@](C)(O)C[C@H]1C (some centres not stated)	inactive
COc1cccc2c1C(=O)c1c(O)c3c(c(O)c1C2=O)C[C@@](O)(C(C)=O)C[C@@H]3O[C@H]1C[C@H](N)[C@H](O)[C@H](C)O1	1.92 µM (active)
COc1cc2c(cc1Cc1cccc(Cl)c1F)c(=O)c(C(=O)O)cn2[C@H](CO)C(C)C	0.215 µM (active)
CC(C)(C)c1ccc(C(=O)CCCN2CCC(OC(c3ccccc3)c3ccccc3)CC2)cc1	27.1 µM (active)
Cc1nnc(C(=O)NC(C)(C)c2nc(C(=O)NCc3ccc(F)cc3)c(O)c(=O)n2C)o1	0.0171 µM (active)
Nc1ccn([C@@H]2O[C@H](CO)[C@@H](O)C2(F)F)c(=O)n1	0.171 µM (active)
O=c1ccc2ccccc2o1	inactive
N#CC(c1ccc(Cl)cc1)c1c(Cl)cc(-n2ncc(=O)[nH]c2=O)cc1Cl (configuration not stated)	10.8 µM (active)
CC[C@@]1(O)C(=O)OCc2c1cc1n(c2=O)Cc2cc3c(CN(C)C)c(O)ccc3nc2-1	0.383 µM (active)
O=c1c(C2CC(c3ccc(-c4ccc(Br)cc4)cc3)Cc3ccccc32)c(O)sc2ccccc12 (configuration not stated)	15.2 µM (active)
C[C@@H]1CCO[C@H]2Cn3cc(C(=O)NCc4ccc(F)cc4F)c(=O)c(O)c3C(=O)N12	0.0054 µM (active)
COc1ccc2cc3[n+](cc2c1OC)CCc1cc2c(cc1-3)OCO2	17.1 µM (active)
CC[C@@H]([C@H](C)O)n1ncn(-c2ccc(N3CCN(c4ccc(OC[C@@H]5CO[C@@](Cn6cncn6)(c6ccc(F)cc6F)C5)cc4)CC3)cc2)c1=O	6.81 µM (active)
C[n+]1c2cc(N)ccc2cc2ccc(N)cc21 (tested in a mixture with another compound)	4.82 µM (active)
CCN(CC)CCNC(=O)c1c(C)[nH]c(/C=C2\C(=O)Nc3ccc(F)cc32)c1C	17.1 µM (active)
CCc1c2c(nc3ccc(OC(=O)N4CCC(N5CCCCC5)CC4)cc13)-c1cc3c(c(=O)n1C2)COC(=O)[C@]3(O)CC	inactive
Cc1oncc1C(=O)Nc1ccc(C(F)(F)F)cc1	inactive
COc1cc(NS(C)(=O)=O)ccc1Nc1c2ccccc2nc2ccccc12	0.764 µM (active)
N/C(=N\N=C\c1ccc(Cl)cc1)N/N=C/c1ccc(Cl)cc1	24.1 µM (active)
